In the library only some 4% were active in any assay of this set; here they are far more common.
Shn3 inh set2 = reduces Shn3 3'UTR luciferase signal in osteoblasts | Clone20 osteoblast Shn3 3'UTR firefly luciferase, 24 h | inhibition, % at 12.5 µM | actives 0.52% (n = 360,000) | AID 588674;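 active = mean inhibition of at least 75% with every replicate also reaching 75%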;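 note: 0% = median of neutral control wells and 100% = pilot-screen positive control compound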
Gli-Sufu antag = blocks Gli-Sufu signaling in a luciferase reporter; Sufu-KO-LIGHT fibroblasts, Gli luciferase reporter luminescence; inhibition, % at 5 µM; actives 0.74% (n = 340,000); AID 588413;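 active = inhibition above about 55%, limit read from the data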;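 note: 0% = DMSO-treated cells and 100% = wells with medium but no cells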
Mdm2 MdmX PPI = disrupts the human Mdm2-MdmX interaction | SaOS-2 split-luciferase Mdm2/MdmX complementation, luminescence | actives 3% (n = 330,000) | AID 485346 | O15151+Q00987 | inhibition, % at 8 µM;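 active = inhibition of at least 50% at 8 µM in the primary screen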
Target sequence (O15151 whole entry, looked up): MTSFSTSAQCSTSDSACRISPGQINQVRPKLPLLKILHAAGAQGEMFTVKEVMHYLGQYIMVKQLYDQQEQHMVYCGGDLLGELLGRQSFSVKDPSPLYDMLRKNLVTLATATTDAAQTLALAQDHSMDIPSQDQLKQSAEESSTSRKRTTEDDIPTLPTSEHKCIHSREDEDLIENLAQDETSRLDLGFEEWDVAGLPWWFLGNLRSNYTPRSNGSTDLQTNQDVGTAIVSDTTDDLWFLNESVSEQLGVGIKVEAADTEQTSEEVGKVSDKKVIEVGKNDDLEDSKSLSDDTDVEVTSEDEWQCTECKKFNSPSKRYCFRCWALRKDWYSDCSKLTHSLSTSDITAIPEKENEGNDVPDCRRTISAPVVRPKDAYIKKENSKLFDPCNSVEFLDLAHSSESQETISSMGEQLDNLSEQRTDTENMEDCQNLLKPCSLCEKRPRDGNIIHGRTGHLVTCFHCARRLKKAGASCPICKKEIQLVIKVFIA
Target sequence (Q00987 whole entry, looked up): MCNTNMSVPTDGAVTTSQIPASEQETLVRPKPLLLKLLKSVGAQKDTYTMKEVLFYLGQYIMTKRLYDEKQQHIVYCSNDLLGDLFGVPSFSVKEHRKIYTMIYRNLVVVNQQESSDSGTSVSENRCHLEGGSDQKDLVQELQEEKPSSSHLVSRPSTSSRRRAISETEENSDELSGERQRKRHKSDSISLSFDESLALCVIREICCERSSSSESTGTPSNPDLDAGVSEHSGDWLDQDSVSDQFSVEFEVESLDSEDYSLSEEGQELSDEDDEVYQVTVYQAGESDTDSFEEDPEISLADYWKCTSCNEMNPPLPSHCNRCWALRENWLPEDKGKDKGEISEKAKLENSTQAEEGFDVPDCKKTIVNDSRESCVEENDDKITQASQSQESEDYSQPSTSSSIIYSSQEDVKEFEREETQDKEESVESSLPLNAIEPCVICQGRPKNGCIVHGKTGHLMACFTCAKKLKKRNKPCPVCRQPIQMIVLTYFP
PAX8 inh HTS = lowers PAX8-driven luciferase in RMG-I cells. RMG-I TPO-luciferase reporter, SteadyGlo, 24 h. inhibition, % at 12.6 µM. actives 1.2% (n = 360,000);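 active = mean replicate inhibition at least 60% with every replicate also reaching 60%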;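 note: luciferase light reporting Pax8 driven TPO promoter activity; plate controls were median of neutral control wells for no effect and mitoxantrone controls for full effect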
Beta cell apopt = blocks beta cell apoptosis. INS-1E cytokine-induced death, ATP luminescence, 48 h; percent of positive-control rescue, neutral wells zero. protection from apoptosis, % (no concentration beside the values). actives 0.8% (n = 300,000). AID 435005;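 active = Every replicate reaches about 75%, or at least half do and their mean reaches it too, limit read from the data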;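 note: 0% = cytokine-treated negative control wells and 100% = positive control rescue; higher means more ATP so stronger rescue from cytokine killing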
CSC inhib = cancer stem cell inhibition | cancer stem cell-like cells viability, luminescence | inhibition, % at 7.5 µM | actives 1.1% (n = 300,000) | AID 2717; in the data active = inhibition above about 75%; tested in HMLE shEcad cells
Mdm2-MdmX conf = confirmation of human Mdm2/MdmX interaction inhibitors; inhibition, % at 8 µM; Mdm2-MdmX binding, luminescent assay; actives 55% (n = 10,000); shares compounds with Mdm2 MdmX PPI; in the data active = inhibition above about 40%
FLuc counter = counter-screen for Mdm2/MdmX inhibitors: full-length luciferase; inhibition, % at 8 µM; actives 77% (n = 6,200); shares compounds with Mdm2 MdmX PPI; SaOS-2 full-length luciferase counterscreen, luminescence; AID 504607;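 active = mean inhibition at 8 µM reaching about 37%, which flags the compound as non-specific, limit read from the data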;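 note: p53-null SaOS-2 cells with luciferase driven by a doxycycline-inducible promoter; compound on cells about two nights before reading with doxycycline added after day one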
* marks the source's active call; other numbers are inactive results; ? = inconclusive; . = no result shown.

SMILES | Shn3 inh set2 | Gli-Sufu antag | Mdm2 MdmX PPI | PAX8 inh HTS | Beta cell apopt | CSC inhib | Mdm2-MdmX conf | FLuc counter
CC(=O)N1[C@H](CNC(=O)CN2CCOCC2)[C@@H](c2ccccc2)[C@@H]1CO | . | . | . | -7.6 | . | . | . | .
c1ccc2c(c1)nnn1c3ccccc3nc21 | . | . | -128.6 | . | 13.1 | 12.9 | . | .
COc1cc(NS(=O)(=O)c2ccc(NC(C)=O)cc2)nc(OC)n1 | -13.5 | 8.9 | 17.6 | . | 4.0 | -18.7 | . | .
C/C=C/c1ccccc1[C@@H]1[C@@H](C#N)N(C(=O)c2cccnc2)[C@@H]1CO | . | . | . | 1.0 | . | . | . | .
COc1ccc(/C=N\NC(=O)c2ccccc2F)cc1COc1ccc(F)cc1 | 0.9 | 7.3 | 30.7 | 9.0 | -5.3 | 10.8 | . | .
COc1cc(C2=NOC(C(=O)NCc3ccc(F)cc3)C2)cc(OC)c1OC (stereo not given) | 17.0 | 45.9 | 60.6* | . | 22.2 | . | 57.6* | 83.1*
CC(C)CC#Cc1cnc2c(c1)C(=O)N([C@@H](C)CO)C[C@@H](C)[C@@H](CN(C)C(=O)Cc1ccncc1)O2 | . | . | . | -14.5 | . | . | . | .
CNc1c(N)c(=O)oc2ccccc12 | -21.7 | 0.0 | 24.0 | 16.1 | . | -7.9 | . | .
C[C@@H]1CN([C@H](C)CO)C(=O)Cc2cc(NC(=O)Nc3ccc(C(F)(F)F)cc3)ccc2O[C@H]1CN(C)S(C)(=O)=O | . | . | . | -21.9 | . | . | . | .
CC(C)CN(C(=O)COC(=O)C12CC3CC(CC(C3)C1)C2)c1c(N)n(Cc2ccccc2)c(=O)[nH]c1=O | 3.8 | 31.1 | 61.1* | 3.2 | 98.7* | 22.6 | 72.4* | 47.0*
CC1=CC(C)(C)Nc2ccc(OC(=O)C(C)N3C(=O)c4ccccc4C3=O)cc21 (stereo not given) | 77.6 | 9.3 | 56.5* | 47.0 | -24.0 | 20.3 | 21.8 | .
COc1ccc(/C=N/Nc2cc(N3CCCC3)nc(N3CCCC3)n2)cc1 | 77.6 | 36.8 | 77.1* | 68.2* | 56.1 | 91.7* | 20.4 | .
COc1ccc(OC)c(-c2cc(-c3cccnc3)nc(N)c2C#N)c1 | -8.0 | -2.9 | 63.1* | 21.1 | 3.4 | 76.3* | 62.0* | 76.2*
COc1ccc(CN2CCC(N(CCc3ccccc3)Cc3ccccc3)CC2)c(OC)c1 | 89.2* | 24.1 | 86.2* | 29.0 | 20.2 | ? | 30.7 | .
O=C(CCCC(=O)Nc1cccc(Br)c1)N/N=C/c1cc([N+](=O)[O-])ccc1O | -5.1 | -2.6 | 74.2* | 13.8 | 12.9 | -6.5 | 34.9 | .
COc1ccc(NC(=O)c2cccs2)cn1 | -28.5 | -5.1 | 17.9 | -22.5 | -2.5 | -0.8 | . | .
COc1ccc(S(=O)(=O)N2c3ccc(F)cc3CCC2C)cc1 (stereo not given) | -13.6 | 50.4 | 59.1* | 77.9* | . | 63.1 | 63.3* | 97.1*
Cc1ccc(S(=O)(=O)c2ncccc2N)cc1 | -13.8 | 17.4 | -9.9 | 7.2 | -4.3 | -13.0 | . | .
CCC(=O)N1[C@@H](CO)[C@@H](c2ccc(-c3cccnc3)cc2)[C@@H]1CN(CC)C(C)=O | . | . | . | -0.3 | . | . | . | .
CCN1CCN(c2cc(C)c3cc(NC(=O)c4ccc5c(c4)OCO5)ccc3n2)CC1 | -18.3 | -4.9 | 71.0* | 31.4 | -0.4 | 13.1 | 49.7* | 84.5*
COc1cc(/C=N/NC(=O)c2cccc([N+](=O)[O-])c2)cc(OC)c1O | 9.9 | 0.9 | -1.5 | 1.8 | -1.0 | -4.9 | . | .
COc1ccc(/C=N/Nc2nnc(-c3ccccc3)c(=O)[nH]2)cc1 | -6.8 | 9.8 | 75.7* | 3.7 | . | -16.3 | 19.9 | .
Oc1ccc(/C=N/NC(=S)Nc2cccnc2)c(O)c1O | 0.0 | 8.3 | . | 16.6 | . | . | . | .
O=C(CSc1nc2ccc(Nc3nc(N4CCOCC4)nc(N4CCOCC4)n3)cc2s1)Nc1ccccc1Cl | 23.9 | 2.7 | 89.4* | 3.2 | -7.7 | 44.7 | 38.0 | 88.0*
COc1ccc(N=Nc2ccc(O)c3ncccc23)cc1 | 91.0* | 61.0* | 76.8* | 48.9 | 103.6* | 151.3* | 83.9* | 31.7
SMILES | Shn3 inh set2 | Gli-Sufu antag | Mdm2 MdmX PPI | PAX8 inh HTS | Beta cell apopt | CSC inhib | Mdm2-MdmX conf | FLuc counter
C/C(=N\Nc1cc(C)nc(NCc2ccccc2)n1)c1ccc([N+](=O)[O-])cc1 | 22.0 | -2.5 | 31.4 | 3.6 | 16.3 | 0.0 | . | .
Cc1cc2cc(CCNC(=O)C3c4ccccc4Oc4ccccc43)c(=O)[nH]c2cc1C | . | . | 62.7* | . | -11.6 | -6.0 | 14.4 | .
Cc1nc(N)c(C#N)c(-c2cccnc2)c1-c1ccccc1 | 23.1 | -6.3 | 56.4* | -60.5 | -10.8 | -2.7 | 41.9* | 55.6*
CC(=O)Nc1cccc(NC(=O)CSc2nc(C3CC3)nc3ccccc23)c1 | 35.9 | 34.1 | 72.5* | 54.1 | 21.6 | . | 57.9* | 44.4*
CCOC(=O)c1cnc(SCC(=O)Nc2ccc(N3CCOCC3)c(Cl)c2)nc1N | 31.8 | -2.1 | 12.9 | . | 0.0 | 4.9 | . | .
C=CCn1c(=O)c2ccccc2n2c(Sc3nnnn3-c3ccccc3)nnc12 | 25.0 | 7.1 | 53.0* | . | -19.9 | -8.8 | 24.3 | .
N#Cc1ccsc1NC(=O)c1ccc(Cl)c([N+](=O)[O-])c1 | -36.0 | 7.0 | 61.0* | -18.9 | 24.9 | 23.3 | 55.8* | 112.3*
COc1cc(NC(=O)c2cccc3c2C(=O)N(Cc2cccnc2)C3)cc(OC)c1OC | 2.4 | 14.2 | 51.6* | -2.5 | -6.1 | 22.9 | 47.6* | 95.3*
CCN(C[C@H]1N[C@@](Cc2ccccc2)(C(=O)OC)[C@H]2C(=O)N(Cc3ccccc3)C(=O)[C@@H]12)C(=O)Nc1ccc(Cl)cc1 | 3.2 | -26.5 | 66.5* | 3.8 | 18.5 | 61.4 | 47.9* | 55.6*
C/C(=N\NC(=O)c1ccc(Cl)cc1)c1ccccn1 | 75.2 | 79.7* | 95.5* | 21.2 | 105.4* | 98.1* | 27.2 | .
CN(C)/C=C/C(=O)c1ccc2noc(-c3ccccc3)c2c1 | -4.1 | 1.7 | 50.9* | 6.6 | -13.7 | 1.6 | 34.1 | .
O=C(N[C@H]1CC[C@H](CCNS(=O)(=O)Cc2ccccc2)O[C@@H]1CO)c1ccccc1F | . | . | . | 1.3 | . | . | . | .
O=C(c1ccccc1F)N1CC[C@@H]2[C@H](CO)Nc3ccc(-c4ccc(F)cc4)cc3[C@@H]21 | . | . | . | 8.2 | . | . | . | .
C/C(=N\N=C(N)N)c1ccc(Cl)c(Cl)c1 | 1.1 | 2.2 | 56.3* | -13.2 | -1.9 | 21.8 | 38.0 | .
CO[C@@H]1CC[C@@H]2CCN(C)C(=O)CCCN(C)C(=O)c3cc(C#N)ccc3OC[C@H]1O2 | . | . | . | 0.9 | . | . | . | .
O=C(C[C@H]1C[C@@H]2c3cc(NC(=O)Nc4ccccc4F)ccc3O[C@@H]2[C@@H](CO)O1)NCc1ccc(Oc2ccccc2)cc1 | . | . | . | 33.1 | . | . | . | .

Compound activity (PubChem)
